Reference: PubChem BioAssay AID1159580 (chemical genetic matrix, 2015)
In all, about 5,500 compounds went through this assay and about 2,000 (36%) were called active. About 18% were inconclusive and are not listed. No stated cut-off is given here; in the data, active means normalized growth mostly below about 0.91 (no sharp cut-off); inconclusive means no clear call, values can overlap the other calls; inactive means mostly above about 0.92. The list shows a part of the results.

Experiment: chemical genetic growth profiling, strain panel (AID 1159580);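 further: tested at 20 µM; growth read once vehicle control cultures reached saturation at 30 °C; 1 = growth at the plate median or of vehicle wells; lower values mean less growth of the strain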
Settings: S. cerevisiae deletion strains, growth OD

Measured: normalized growth

Cc1nc(N=Nc2ccc(C(=O)O)cc2)c(COP(=O)(O)O)c(C=O)c1O
inactive: locus YAL040C, strain CLN3, active compounds read low 0.978 | locus YCL061C, strain MRC1 (second series), active compounds read low 1.01 | locus YDR150W, strain NUM1, active compounds read low 1.02 | locus YDR363W, strain ESC2, active compounds read low 1 | locus YER002W, strain NOP16, active compounds read low 1.02 | locus YMR263W, strain SAP30, active compounds read low 1.01 | locus YMR307W, strain GAS1, active compounds read low 1.04 | locus YNL128W, strain TEP1, active compounds read low 0.99 | locus YNL175C, strain NOP13, active compounds read low 1.01 | locus YNL197C, strain WHI3, active compounds read low 1.01 | locus YNL224C, strain SQS1, active compounds read low 1.01 | locus YOR083W, strain WHI5 (second series), active compounds read low 1.03 | locus YPL055C, strain LGE1, active compounds read low 1.01 | locus YPL241C, strain CIN2, active compounds read low 1.01

COC(=O)C1=COC(OC2OC(CO)C(O)C(O)C2O)C2C(C)CC(=O)C12O (centres undefined)
inactive: locus YAL021C, strain ccr4, active compounds read low 0.942 | locus YAL026C, strain drs2, active compounds read low 0.994 | locus YAL030W, strain snc1, active compounds read low 0.975 | locus YBL061C, strain skt5, active compounds read low 0.991 | locus YBR009C, strain hhf1, active compounds read low 0.944 | locus YBR023C, strain chs3, active compounds read low 0.986 | locus YBR171W, strain sec66, active compounds read low 0.983 | locus YBR231C, strain swc5, active compounds read low 1.02 | locus YBR279W, strain paf1, active compounds read low 0.995 | locus YCL011C, strain gbp2, active compounds read low 0.982 | locus YCL016C, strain dcc1, active compounds read low 0.978 | locus YCL069W, strain vba3, active compounds read low 0.987 | locus YCR088W, strain abp1, active compounds read low 1 | locus YDL005C, strain med2, active compounds read low 0.986 | locus YDL040C, strain nat1, active compounds read low 0.994 | locus YDR001C, strain nth1, active compounds read low 0.965 | locus YDR069C, strain doa4, active compounds read low 0.985 | locus YDR137W, strain rgp1, active compounds read low 0.982 | locus YDR159W, strain sac3, active compounds read low 1.03 | locus YDR195W, strain ref2 0.989 | locus YDR297W, strain sur2, active compounds read low 0.993 | locus YDR334W, strain swr1, active compounds read low 0.959 | locus YDR335W, strain msn5, active compounds read low 0.994 | locus YDR392W, strain spt3, active compounds read low 0.898 | locus YEL003W, strain gim4, active compounds read low 0.989 | locus YEL037C, strain rad23, active compounds read low 0.984 | locus YEL061C, strain CIN8 (second series), active compounds read low 0.984 | locus YER015W, strain faa2, active compounds read low 0.977 | locus YER016W, strain bim1, active compounds read low 0.985 | locus YER111C, strain swi4, active compounds read low 0.987 | locus YER155C, strain BEM2 (second series), active compounds read low 1.01 | locus YFR010W, strain ubp6, active compounds read low 0.989 | locus YGL167C, strain pmr1, active compounds read low 0.966 | locus YGL173C, strain kem1, active compounds read low 0.997 | locus YGL227W, strain vid30, active compounds read low 0.991 | locus YGL240W, strain doc1, active compounds read low 1.01 | locus YGL253W, strain hxk2, active compounds read low 1.01 | locus YHR013C, strain ard1, active compounds read low 0.953 | locus YHR027C, strain rpn1, active compounds read low 0.967 | locus YHR142W, strain chs7, active compounds read low 0.993 | locus YJL092W, strain hpr5, active compounds read low 0.983 | locus YJL095W, strain BCK1 (second series), active compounds read low 0.982 | locus YJL115W, strain asf1, active compounds read low 0.972 | locus YJL129C, strain trk1, active compounds read low 1 | locus YJL154C, strain vps35, active compounds read low 0.978 | locus YJL164C, strain tpk1, active compounds read low 0.946 | locus YJL166W, strain qcr8, active compounds read low 0.975 | locus YKL160W, strain elf1, active compounds read low 0.979 | locus YKR026C, strain gcn3, active compounds read low 0.986 | locus YKR091W, strain srl3, active compounds read low 0.978 | locus YLL001W, strain dnm1, active compounds read low 1.01 | locus YLL026W, active compounds read low 0.987 | locus YLL041C, strain sdh2, active compounds read low 0.98 | locus YLR027C, strain aat2, active compounds read low 1.01 | locus YLR221C, strain rsa3, active compounds read low 1.03 | locus YLR258W, strain gsy2, active compounds read low 0.993 | locus YLR262C, strain YPT6 (second series), active compounds read low 0.984 | locus YLR320W, strain mms22, active compounds read low 1.03 | locus YLR342W, strain FKS1, active compounds read low 0.999 | locus YLR357W, strain rsc2, active compounds read low 0.975 | locus YLR370C, strain arc18, active compounds read low 1.01 | locus YLR384C, strain iki3, active compounds read low 0.998 | locus YML120C, strain ndi1, active compounds read low 0.955 | locus YMR058W, strain fet3, active compounds read low 0.987 | locus YMR125W, strain sto1, active compounds read low 0.937 | locus YMR129W, active compounds read low 0.975 | locus YMR205C, strain PFK2, active compounds read low 0.945 | locus YMR231W, strain pep5, active compounds read low 0.99 | locus YNL071W, strain lat1, active compounds read low 0.974 | locus YNL209W, strain ssb2, active compounds read low 1 | locus YNL248C, strain rpa49, active compounds read low 1.03 | locus YNL322C, strain KRE1 (second series), active compounds read low 0.978 | locus YNR049C, strain mso1, active compounds read low 0.971 | locus YOR001W, strain rrp6, active compounds read low 1.02 | locus YOR070C, strain gyp1, active compounds read low 0.996 | locus YOR080W, strain dia2, active compounds read low 0.992 | locus YOR083W, strain WHI5, active compounds read low 0.98 | locus YOR106W, strain vam3, active compounds read low 0.94 | locus YOR265W, strain rbl2, active compounds read low 0.999 | locus YOR270C, strain vph1, active compounds read low 1.02 | locus YOR290C, strain snf2, active compounds read low 0.927 | locus YPL051W, strain arl3, active compounds read low 0.999 | locus YPL078C, strain atp4, active compounds read low 0.954 | locus YPL106C, strain sse1, active compounds read low 0.959 | locus YPL240C, strain hsp82, active compounds read low 0.986
